Screening data: PubChem, National Center for Advancing Translational Sciences (NCATS)
HCV inh: inhibitors of hepatitis C virus infection. Huh7.5.1 HCVcc-Cre infection, luciferase reporter, 44 h. Potency, µM (doses to about 41.8 µM), for inactives: top-dose activity change, negative = inhibition, most hits filed as inhibitors. 340,000 compounds, 3.4% hits. AID 651820; active = well fitted inhibition curve with a large enough effect; inconclusive = small, poorly fitted or top-dose-only effect, or another doubt; inactive = no such curve, though single readings can be large or run the other way; note: potency is the fitted concentration of half-maximal effect
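HCVcc-Cre virus at an moi near 0.5 was added right after compound to cells cultured 4 h from seeding (1,000 cells/well). Luciferase activity was determined 44 h later, 15 min after substrate addition at RT.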
Marburg entry inh: inhibitors of Marburg virus binding or cell entry; Marburg virus pseudotyped entry inhibition, cell reporter; Potency, µM (top dose mostly 37.8 µM), without a hit: at the top dose activity change, negative = inhibition, hits mostly inhibitors; 300,000 compounds, 1.8% hits; calls by dose curve; tested in HEK293 cells; note: potency is the fitted concentration of half-maximal effect
HCMV antiviral: blocks human cytomegalovirus replication. HFF cells, HCMV-luciferase reporter, 72 h; hits give low values. activity change, negative = inhibition, % at 57.5 µM. 410,000 compounds, 4.5% hits. AID 1259415; in the data active = activity change below about -60%; inconclusive = no clear call, values can overlap the other calls; inactive = above about -39%
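After 16 h attachment at 37C, HFF cells received test compound and HCMV-luciferase (1 PFU/cell); reporter luminescence read 72 h later, data normalized against buffer-only and known inhibitor Salinomycin.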
Lassa entry inh: blocks Lassa virus binding to or entry into cells; 300,000 compounds, 1.2% hits; Lassa virus pseudotype entry inhibition, cell reporter; AID 540256; Potency, µM (highest dose often 37.9 µM), inactives show at the top dose activity change, negative = inhibition, usual class: inhibitors; calls by dose curve; tested in HEK293 cells; note: potency is the fitted concentration of half-maximal effect; nearly all actives have a fitted effect of over 50% in size
FMDV inh: antivirals against foot and mouth disease virus. Potency, µM (top dose mostly 57.9 µM), without a hit: at the highest dose activity change, negative = inhibition, hits mostly inhibitors. 410,000 compounds, 1.2% hits. AID 1159524. FMDV antiviral cell-based qHTS; calls by dose curve; tested in HEK293T cells; note: read-out not given here; potency is the fitted concentration of half-maximal effect; nearly all actives have a fitted effect of over 45% in size
* hit, by the source's call; ? = inconclusive; · = no result shown; + = active, no number; [ ] = remark or other dose. Shown are actives, neighbours in structure and some others; about 7.9% of the full set was active somewhere. % is set by controls: 0 for no effect and ±100 for the full control effect.

SMILES	HCV inh	Marburg entry inh	HCMV antiviral	Lassa entry inh	FMDV inh
CCOC(=O)C1CCCN(C(=O)c2cnn(-c3ncc4c(n3)-c3ccccc3CC4)c2C)C1 (stereo not given)	·	·	·	·	16%
C=CCN(c1ccccc1OC)S(=O)(=O)c1cccc(C(=O)NCc2cccs2)c1	4.5µM*	?	-63*	?	-20%
O=[N+]([O-])c1ccc(/C=N/Nc2ccc3ccccc3c2)o1	-9%	-11%	-72*	3%	-17%
CC1C/C(=N\NC(N)=S)c2cc(Cl)ccc2S1 (stereo not given)	-19%	13µM*	-10	?	?
C[C@@H]1CN(Cc2ccc3c(c2)CN(Cc2cccc4c2OCO4)CCO3)C[C@H](C)O1	·	·	·	·	-4%
COc1cc(C(CC(=O)NCc2ccccc2Cl)N2Cc3ccccc3C2=O)cc(OC)c1OC (stereo not given)	·	·	8	4%[46.1 µM]	2%
C(=N\Nc1ccc2nncn2n1)/c1ccccn1	-69%	?	-87*	?	-7%
Cn1cc(C(=O)c2ccc(Cl)cc2Cl)cc1C(=O)N/N=C(\N)COc1ccc(F)cc1	10µM*	?	-4	?	?
Cc1cc(C(=O)Nc2ccccc2)c(C)o1	10%	16%	8	0%	14%
CCNC(=S)Nc1cc(OCC)c(NC(=O)c2ccco2)cc1OCC	-4%	-3%	63	?	6%
COC(=O)/C(C#N)=C/c1c(-c2ccccc2)nc2n1CCS2	4%	-5%[46.1 µM]	-17	-1%[46.1 µM]	15%
CCOc1cc(N2CCOCC2)c(OCC)cc1NC(=O)COc1ccccc1[N+](=O)[O-]	?	-1%[46.1 µM]	8	-2%	-13%
O=C(Cc1ccc(Cl)cc1)c1c[nH]c(C(=O)NCc2cccnc2)c1	?	·	25	·	7.9µM*
COc1ccc(-c2csc(N(CCCN(C)C)C(=O)c3ccccc3Cl)n2)cc1	?	5.6µM*	-37	?	20%
COc1ccc(S(=O)(=O)N2CCCCCC2)cc1C(=O)N(C)Cc1ccc(Cl)cc1Cl	11µM*	?	-29	?	0%
Cc1ccc(-c2cc3c(nn2)-c2ccccc2C3=O)cc1	-2%	·	0	·	10µM*
COc1ccc(CNCCCSc2nnnn2-c2ccccc2)cc1	·	-3%[46.1 µM]	-12	3%[46.1 µM]	1%
CCOC(=O)N1CCC(NCCNC(=O)c2cccs2)CC1	27%	0%	-16	-23%	-20%
Cc1cc(C)cc(CO[C@H]2C=C[C@@H](c3ccccc3)O[C@H]2CO)c1	·	-24%[14.2 µM]	·	·	·
Clc1ccc(CSc2nnc(-c3ccncc3)o2)cc1	?	3%	-70*	-1%	-23%
COc1ccc(-n2c(/C=C/c3c(C)[nH]c4ccccc34)nc3ccccc3c2=O)cc1	·	·	4	14%[46.1 µM]	-18%
CCOC(=O)c1c(Cc2cccc(Cl)c2)c[nH]c1C	5%	2%[46.1 µM]	-62*	-4%[46.1 µM]	-2%
COc1ccc(CN2CCC3(CCC(CNC(=O)c4ccnn4C)O3)CC2)c(C)c1C (stereo not given)	·	·	·	·	-4%
CCn1c(N2CCC(Cc3ccccc3)CC2)nc2c1c(=O)[nH]c(=O)n2C	-23%	?	44	?	28µM*
COC(=O)C/C=C/[C@@H](C)[C@@H](/C=N/OC[C@@H](O)COCc1ccco1)NS(=O)(=O)c1ccc(C)cc1	·	21%[14.2 µM]	·	·	·
Oc1ccccc1CNn1cnnc1	27%	5%	-100*	6%	-8%
O=C(NCc1ccccc1CN1CCCCC1)c1ccc(Cl)cc1N1CCCC1=O	11%	·	-6	·	-16%
COc1ccccc1[C@@]1(CC(=O)N2CCOCC2)CCO[C@@H](C(C)C)C1	·	-1%	·	·	·
Cc1ccc(Cl)cc1N1CCN(C(=O)C2CCN(S(=O)(=O)c3ccc4c(c3)oc(=O)n4C)CC2)CC1	·	·	+	-14%[46.1 µM]	?
COc1ccc(/C=N/Nc2cc(C)nc3ccc(OC)cc23)c(OC)c1	10µM*	?	-105*	?	?
